Screens (PubChem)
D1 agonist – Allosteric Agonists of the Human D1 Dopamine Receptor: qHTS; activation, % at 2 µM; AID 504660, 2011; hit rate 1% among 360,000; D(1A) dopamine receptor (Homo sapiens), P21728; HEK293 T-REx D1 cells, calcium flux, agonist mode; in the data active = activation above about 30%
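Agonism was scored from calcium flux recorded over 180 s (1 read/s) after pintool compound addition, following a 10-cycle baseline. Cells were inducible force-coupled HEK293 TREx D1, plated overnight at 30 C and loaded with no-wash calcium dye.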
DRD3 antagonist – qHTS of D3 Dopamine Receptor Antagonist: qHTS; D(3) dopamine receptor (Homo sapiens), P35462; D3R cells, DiscoveRx beta-arrestin luminescence, antagonist mode; active compounds read low; max response, negative = inhibition, %; hit rate 2.5% among 360,000; AID 652054, 2013; in the data active = max response below about -50%
Target sequence (P35462 whole entry, looked up): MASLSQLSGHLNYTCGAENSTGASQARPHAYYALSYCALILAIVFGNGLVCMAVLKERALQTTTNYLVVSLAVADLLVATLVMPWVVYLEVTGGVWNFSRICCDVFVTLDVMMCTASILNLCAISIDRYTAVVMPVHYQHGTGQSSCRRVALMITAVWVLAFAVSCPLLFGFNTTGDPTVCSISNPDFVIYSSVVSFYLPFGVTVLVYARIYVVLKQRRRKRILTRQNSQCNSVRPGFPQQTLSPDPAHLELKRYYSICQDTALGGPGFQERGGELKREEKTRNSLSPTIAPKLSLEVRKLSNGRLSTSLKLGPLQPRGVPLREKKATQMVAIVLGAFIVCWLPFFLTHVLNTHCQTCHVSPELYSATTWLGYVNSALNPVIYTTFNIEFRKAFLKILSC
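Cells expressing the human receptor were seeded at 1500 cells/well, incubated overnight at 37 degrees C in 5% CO2, then exposed to library compounds with dopamine controls for 90 minutes at 37 degrees C before luminescent detection.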
D3 ag – qHTS of D3 Dopamine Receptor Agonist: qHTS; D3R DiscoveRx beta-arrestin cells, luminescence, 90 min; max activation, %; hit rate 0.58% among 410,000; AID 652048, 2013; in the data active = max activation above about 30%
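Cells at 1500/well, incubated overnight, then treated with pinned compounds (dopamine as control) for 90 min at 37 degrees C. DiscoveRx reagent added for 30 - 60 minutes at room temperature; luminescence read.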
D1 potentiator – Potentiators of Human D1 Dopamine Receptor: qHTS. hit rate 0.036% among 360,000. potentiation, % at 10 µM. AID 504651, 2011. HEK293 TREx D1 cells, calcium flux, dopamine EC20 potentiation. D(1A) dopamine receptor (Homo sapiens), P21728; in the data active = potentiation above about 30%
D1 antag – Antagonist of Human D 1 Dopamine Receptor: qHTS. hit rate 3.2% among 360,000. HEK293 TREx D1 cells, calcium flux, dopamine EC80; active compounds read low. activity change, negative = inhibition, % at 10 µM. D(1A) dopamine receptor (Homo sapiens), P21728; in the data active = activity change below about -30%
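Compound effects on dopamine-evoked calcium signalling were measured in tetracycline-induced HEK293 Trex D1 cells. Dopamine at EC80 followed a 180 s compound pre-read, and fluorescence was tracked kinetically for 180 s more.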
Of the large screens only hits and unclear results are named; the others gave an inactive call; ! = a repeat was not active. The list is not random: actives were taken first. Their share in the collection is about 6%.

O=C(c1ccc(COc2ccc(Cl)cc2)o1)N1CCN(Cc2ccc3c(c2)OCO3)CC1	D1 antag -42.9
CCc1ccc(NC(=O)c2cnn(-c3c(C)cccc3C)c2C2CCNCC2)cc1	none (no result: DRD3 antagonist)
Cc1ccccc1CNC(=O)c1oc2c(c1C)-c1nn(Cc3ccc(Cl)cc3)cc1CC2	none (no result: DRD3 antagonist)
CN=c1scc(-c2ccc(F)cc2)n1/N=C/c1ccc(O)c(O)c1	D3 ag 94.6
COc1ccc(/C=N/NC(=O)c2nnn(-c3nonc3N)c2-c2cccc(OC)c2)cc1	D1 agonist 99
Cn1c(=O)cc(SCC(=O)NCCN2CCN(c3ccccc3F)CC2)c2cc(Cl)ccc21	DRD3 antagonist -63.3 (no result: D1 agonist, D1 potentiator, D1 antag)
COc1ccc(C)c(NC(=O)C2CC(=O)NC3=C2C(=O)CCC3)c1 (centres undefined)	none
CNC(=O)CSc1nnc(NC(=O)Nc2ccccc2)s1	none (no result: DRD3 antagonist, D1 antag)
CCOC(=O)c1c(NC(=O)CSc2nnc(-c3ccccc3)o2)sc(C(C)=O)c1C	none
CN(Cc1ccccc1)C(=O)CSc1nnc(-c2cccc(Cl)c2)o1	D1 agonist 56, D1 antag -54 (no result: DRD3 antagonist)
Cc1ccc(NC(=O)CN2C=NS(=O)(=O)c3ccccc32)c(C)c1	none (no result: DRD3 antagonist)
O=C(Nc1ccc([N+](=O)[O-])cc1Cl)c1cc(Cl)ccc1O	D1 antag -42
O=C(CSc1nc2c(c(=O)[nH]1)CN(Cc1ccc3c(c1)OCO3)CC2)Nc1cccc(Cl)c1	none (no result: DRD3 antagonist)
CCOC(=O)COc1ccc(S(=O)(=O)c2ccc(OCC(=O)OCC)cc2)cc1	none
CC(C)(C)c1ccc(C(=O)NCC(=O)OCc2ccc([N+](=O)[O-])cc2)cc1	D1 antag -35
CCOc1ccc(-n2c(SCC(=O)N3CCC(C)CC3)nc3c([nH]c4ccccc43)c2=O)cc1	none (no result: DRD3 antagonist)
CC(=O)OCC(=O)Nc1ccc(C(C)=O)cc1	none
Clc1ccc(C2NCCc3sccc32)cc1 (centres undefined)	none
CC(C)n1c(NCc2nc3ccccc3n2C)nc2ccccc21	DRD3 antagonist -93
CC(C)CC1Nc2ncnc(N3CCCCC3)c2N(Cc2ccc(Br)cc2)C1=O (centres undefined)	none
COc1ccc(C2C3C(=O)N(N(C)c4ncc(C(F)(F)F)cc4Cl)C(=O)C3ON2C)cc1 (centres undefined)	D1 antag -30.8
Cc1ccc(C(=O)C2CCNCC2)cc1	DRD3 antagonist -65
CCc1ccc2oc(C(=O)Nc3nonc3CC)c(C)c2c1	D1 antag -38!
CCN(CC)c1ccc2cc(C(C)=O)c(=O)oc2c1	D1 agonist 145.9
CC1C(=O)N2CCCc3cc(NC(=O)C(=O)NCCc4c[nH]c5ccccc45)cc1c32 (centres undefined)	none
Cc1cc(NC(=O)CSc2nc3ccccc3c(=O)n2CCCC(=O)NCc2ccccc2)n[nH]1	D1 antag -34.7
O=C(Nc1ccc(Cl)cc1)N1CCc2ccccc2C1	none
c1coc(CNC2CCCCC2)c1	none
Cc1cccc(N2CCN(C(=O)Cc3c(C(=O)O)c(C)cn3C)CC2C)c1 (centres undefined)	none (no result: DRD3 antagonist)
C=CCN1C[C@H](C(=O)N(CCCN(C)C)C(=O)NCC)C[C@@H]2c3cccc4[nH]cc(c34)C[C@H]21	D3 ag 67 (no result: D1 agonist, DRD3 antagonist, D1 potentiator, D1 antag)
O=C(NCCN1CCOCC1)C(=O)c1c[nH]c2ccccc12	D1 antag -52
O=C(Nc1ccccn1)c1ccc2c(c1)S(=O)(=O)c1ccccc1C2=O	none
COc1ccc(C(CCN2CCN(c3ccccc3)CC2)c2c(O)cc(OC)cc2OC)cc1 (centres undefined)	DRD3 antagonist -112, D1 antag -84
COC(=O)c1ccccc1Oc1ccc(NC(=O)c2ccco2)cc1	D1 antag -37
COc1ccc(-c2cc(C(=O)NCCc3ccccc3)c3c(-c4ccccc4)[nH]nc3n2)cc1	D1 antag -40 (no result: DRD3 antagonist)
NS(=O)(=O)c1ccc(NC(=S)NCc2ccc(F)cc2)cc1	none
CCOC(=O)N1CCN(S(=O)(=O)N2CCCC(C(=O)NCCc3ccccc3)C2)CC1 (centres undefined)	none
O=S(=O)(c1ccc2c(c1)OCCO2)N1CCC(n2cnc3cc(F)ccc32)CC1	D1 antag -45.9
COc1cccc(-c2nc3ccccc3s2)c1O	none
Cc1cc(Cl)ccc1NC(=O)CN1C(=O)C(=O)c2ccccc21	none (no result: DRD3 antagonist)
CCOC(=O)c1sc2ccccc2c1S(=O)(=O)Nc1ccc(OC)c(Cl)c1	none (no result: DRD3 antagonist)
Cc1cc(C(=O)CSc2nc3ccccc3[nH]2)c(C)n1CC1CCCO1 (centres undefined)	D1 antag -33
CCCN(CCC)C(=O)Cn1c(=O)n(-c2ccc(C)cc2)c(=O)c2ccc(C(=O)NCc3ccccc3Cl)cc21	D1 antag -66 (no result: DRD3 antagonist)
CCOC(=O)Cn1c(=O)oc2cc(S(=O)(=O)N3CCN(c4ccc(C(C)=O)cc4)CC3)ccc21	D1 antag -43 (no result: DRD3 antagonist)
CC(C)CCNC(=O)C(=O)Nc1cc2c3c(c1)CC(=O)N3CCC2	D3 ag 39
N=c1sccn1CC(=O)Nc1cc(Cl)ccc1Oc1ccccc1	D1 agonist 55, DRD3 antagonist inconclusive
O=c1[nH]c2ccccc2nc1/C=C(\O)C1CC1	none
COc1cccc(CNC(=O)C2CCN(C(=O)N3CCOc4ccc(Cl)cc43)CC2)c1OC	none (no result: DRD3 antagonist)
Cc1cccc(OCC(=O)Nc2cc(Cl)ccc2-n2cncn2)c1C	none
Cn1nc(-c2ccccc2)c(C#N)c1Sc1cccc(Cl)c1	D1 agonist 88
Cc1cc(=O)oc2cc(NC(=O)C(C)N3C(=O)C4CCCCC4C3=O)ccc12 (centres undefined)	D1 antag -43.0
Cc1cc(N2CCN(C)CC2)nc(-c2ccccc2O)n1	none
Cc1ccc(O)c(-c2[nH]ncc2C(=O)c2ccc(Cl)cc2)c1	D1 antag -34
CCc1ccc(NC(=O)CSc2nc3c(sc4ccccc43)c(=O)n2CCCOC(C)C)cc1	D1 antag -35.4 (no result: DRD3 antagonist)
CCN(c1ccccc1)S(=O)(=O)c1ccc(NC(=O)c2cc(=O)c3c(C)cc(C)cc3o2)cc1	none (no result: DRD3 antagonist)
Cc1ccc(C(=O)OC(C)C(=O)NC2CCCCC2C)s1 (centres undefined)	none (no result: D1 potentiator)
CC(=O)Nc1ccc(S(=O)(=O)Oc2ccc(/C=C3\SC(N)=NC3=O)cc2)cc1	none
O=[N+]([O-])c1ccc(S(=O)(=O)NCC(c2cccnc2)N2CCc3ccccc3C2)cc1 (centres undefined)	none
O=C(NCc1cc(C(F)(F)F)ccc1F)C1CCC(=O)N(C2CC2)C1 (centres undefined)	D1 antag -36
COc1ccccc1-c1noc2ncnc(Nc3ccccc3C)c12	DRD3 antagonist inconclusive
Cc1c(NC(=O)Nc2cccs2)cccc1[N+](=O)[O-]	D1 antag -36
Cc1cc(-c2ccccc2)c2c(n1)sc1c(O)cc(=O)[nH]c12	none
COc1ccccc1OCc1ccc(C(=O)Nc2ccc(Cl)cn2)o1	D1 antag -36
COc1cc(C#Cc2c(C=O)n(C)c3ccccc23)cc(OC)c1	D3 ag 49.7 (no result: D1 antag)
